PubChem BioAssay (NCATS)
Results filed as inconclusive are left out. Active and inactive are the calls of the source. Unless noted, calls follow the shape of the dose curve; as a rule, active = well fitted curve in the direction sought with a large enough effect; inconclusive = small, poorly fitted or top-dose-only effect, or another doubt; inactive = no such curve, though single readings can be large; an effect the other way counts as inactive or inconclusive.

How the values were obtained:
UISO = assay: qHTS assay to identify novel small-molecules to repurpose for Merkel cell carcinoma treatment (AID 1296009); conditions: MCC and control cell lines, CellTiter-Glo viability, 72 h; series mostly up to 46 µM; also: % is scaled to controls: 0 for no effect and ±100 for the full control effect; nearly all actives have a fitted effect of over 60% in size
In short: (§1)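 Cells were treated for 72 hr at 37 degree celsius with compounds in 8- or 11-point dose response. Viability was read by CellTiter-Glo luminescence, normalized to no-cell (cytotoxicity) and DMSO controls.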

WaGa = assay: as above; conditions: MCC and control cell lines, CellTiter-Glo viability, 72 h; series mostly up to 46 µM
In short: as §1

C33A = assay: Primary qHTS to identify gynecologic anti-cancer compounds using libraries of approved drugs and bioactive compounds (AID 1345084); conditions: Gynecologic cancer cell panel viability, ATPlite luminescence, 48 h; series mostly up to 57.5 µM; also: % is scaled to controls: 0 for no effect and ±100 for the full control effect; nearly all actives have a fitted effect of over 55% in size
In short: (§2)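 ATP-based viability (ATPlite), 1,000 cells/well, 16 h pre-incubation, 48 h compound at 37 C, 5% CO2, 15 min RT before read.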

CASKI = assay: as above; conditions: Gynecologic cancer cell panel viability, ATPlite luminescence, 48 h; series mostly up to 57.5 µM
In short: as §2

Es-2 = assay: as above; conditions: Gynecologic cancer cell panel viability, ATPlite luminescence, 48 h; series mostly up to 57.5 µM
In short: as §2

HeLa = assay: as above; conditions: Gynecologic cancer cell panel viability, ATPlite luminescence, 48 h; series mostly up to 57.5 µM
In short: as §2

Hek293T = assay: as above; conditions: Gynecologic cancer cell panel viability, ATPlite luminescence, 48 h, control line for the selectivity index; series mostly up to 57.5 µM
In short: as §2

JEG-3 = assay: as above; conditions: Gynecologic cancer cell panel viability, ATPlite luminescence, 48 h; series mostly up to 57.5 µM
In short: as §2

OV90 = assay: as above; conditions: Gynecologic cancer cell panel viability, ATPlite luminescence, 48 h; series mostly up to 57.5 µM
In short: as §2

PA-1 = assay: as above; conditions: Gynecologic cancer cell panel viability, ATPlite luminescence, 48 h; series mostly up to 57.5 µM
In short: as §2

Tov-21-G = assay: as above; conditions: Gynecologic cancer cell panel viability, ATPlite luminescence, 48 h; series mostly up to 57.5 µM
In short: as §2

Tov112D = assay: as above; conditions: Gynecologic cancer cell panel viability, ATPlite luminescence, 48 h; series mostly up to 57.5 µM
In short: as §2

[1] = Drug repurposing screens with cells derived from glioblastoma tumor samples (AID 1345199); conditions: GBM patient neurospheres viability, ATP luminescence, 48 h; also: nearly all actives have a fitted effect of over 40% in size; also: potency is read from the fitted curve at half-maximal effect; as to activity, negative = cell killing: % is scaled to controls: 0 for no effect and ±100 for the full control effect
In short: (§3)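 Four patient lines of CD133+ GBM neurospheres were screened at several concentrations; hits were retested in those lines plus three slower-growing GBM lines, using 48-hour treatment and ATP-based viability.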

astro = assay: as above; conditions: viability, ATP luminescence, 48 h; series mostly up to 45.9 µM
In short: as §3

SKOV3 = assay: Primary qHTS to identify gynecologic anti-cancer compounds using libraries of approved drugs and bioactive compounds (AID 1345084); conditions: Gynecologic cancer cell panel viability, ATPlite luminescence, 48 h; series mostly up to 57.5 µM; also: % is scaled to controls: 0 for no effect and ±100 for the full control effect; nearly all actives have a fitted effect of over 55% in size
In short: as §2

[2] = molecular target: Nuclear receptor subfamily 1 group I member 2 (Rattus norvegicus) (UniProt Q9R1A7); assay: qHTS assay for small molecule activators of the rat pregnane X receptor (rPXR) signaling pathway (AID 651751; call rule not given here; also: 0% is about no effect); conditions: rPXR reporter cells, luciferase (One-Glo), 24 h
[3] = qHTS assay for small molecule activators of the human pregnane X receptor (PXR) signaling pathway (AID 720659; call rule not given here; also: 0% is about no effect)
[4] = at 45.9 µM (top of the series), tumour line B
[5] = at 45.9 µM (top of the series), tumour line D
[6] = at 46 µM (top of the series), tumour line A
[7] = at 46.1 µM (top of the series), tumour line C
[8] = at 20 µM (top of the series), tumour line C
[9] = at 21.2 µM (top of the series), tumour line B
[10] = at 21.2 µM (top of the series), tumour line D

Nuclear receptor subfamily 1 group I member 2 (Rattus norvegicus), sequence (Q9R1A7 whole entry, looked up): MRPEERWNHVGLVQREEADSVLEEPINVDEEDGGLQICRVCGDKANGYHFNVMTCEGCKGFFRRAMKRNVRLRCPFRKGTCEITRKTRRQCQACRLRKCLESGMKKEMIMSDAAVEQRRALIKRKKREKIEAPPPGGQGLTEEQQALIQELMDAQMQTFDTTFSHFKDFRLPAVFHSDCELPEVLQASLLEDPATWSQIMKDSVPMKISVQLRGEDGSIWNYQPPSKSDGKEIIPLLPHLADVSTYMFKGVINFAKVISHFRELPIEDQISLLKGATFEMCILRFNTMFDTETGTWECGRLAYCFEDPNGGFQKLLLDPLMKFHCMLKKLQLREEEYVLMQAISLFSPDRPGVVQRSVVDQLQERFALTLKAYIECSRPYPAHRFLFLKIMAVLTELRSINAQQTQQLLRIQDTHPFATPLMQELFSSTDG

Nc1ncnc2c1ncn2[C@@H]1O[C@H](COP(=O)(O)O)[C@@H](O)[C@H]1O
inactive: outcome (UISO) | outcome (WaGa) | outcome (C33A) | outcome (CASKI) | outcome (Es-2) | outcome (HeLa) | outcome (Hek293T) | outcome (JEG-3) | Potency (OV90) | outcome (PA-1) | outcome (Tov-21-G) | outcome (Tov112D) | activity, negative = cell killing [1, 4] 4.49% | activity, negative = cell killing [1, 5] 20.2% | activity, negative = cell killing [1, 6] -19.3% | activity, negative = cell killing [1, 7] -13.6% | outcome (astro)

CC(C)CCCC(C)CCCC(C)CCCCC(C)CCCC(C)CCCC(C)C (stereo not given)
inactive: outcome (UISO) | outcome (WaGa) | outcome (C33A) | outcome (CASKI) | outcome (Es-2) | outcome (HeLa) | outcome (Hek293T) | outcome (JEG-3) | Potency (OV90) | outcome (PA-1) | outcome (SKOV3) | outcome (Tov-21-G) | outcome (Tov112D) | activity, negative = cell killing [1, 4] 2.81% | activity, negative = cell killing [1, 5] 2.23% | activity, negative = cell killing [1, 6] -12.7% | activity, negative = cell killing [1, 7] 8.73% | outcome (astro)

CC(=O)OCC(=O)[C@@]1(O)CC[C@H]2[C@@H]3CCC4=CC(=O)C=C[C@]4(C)[C@@]3(F)[C@@H](O)C[C@@]21C
inactive: outcome (UISO) | outcome (WaGa) | outcome (C33A) | outcome (CASKI) | outcome (Es-2) | outcome (HeLa) | outcome (Hek293T) | outcome (JEG-3) | Potency (OV90) | outcome (PA-1) | outcome (Tov-21-G) | outcome (Tov112D) | activity, negative = cell killing [1, 8] 11.3% | activity, negative = cell killing [1, 9] 1.05% | activity, negative = cell killing [1, 10] -1.44% | activity, negative = cell killing ([1]; at 21.3 µM (top of the series), tumour line A) -7.16%

C=CCOc1ccccc1OCC(O)CNC(C)C (stereo not given)
inactive: outcome (UISO) | outcome (WaGa) | outcome (C33A) | outcome (CASKI) | outcome (Es-2) | outcome (HeLa) | outcome (Hek293T) | outcome (JEG-3) | Potency (OV90) | outcome (PA-1) | outcome (SKOV3) | outcome (Tov-21-G) | outcome (Tov112D) | activity, negative = cell killing [1, 8] -4.31% | activity, negative = cell killing [1, 9] 1.37% | activity, negative = cell killing [1, 10] -11.5%

CC(=O)Nc1ccc(C(=O)O)cc1
inactive: outcome (UISO) | outcome (WaGa) | outcome (C33A) | outcome (CASKI) | outcome (Es-2) | outcome (HeLa) | outcome (Hek293T) | outcome (JEG-3) | Potency (OV90) | outcome (PA-1) | outcome (SKOV3) | outcome (Tov-21-G) | outcome (Tov112D) | activity, negative = cell killing [1, 4] -15.7% | activity, negative = cell killing [1, 5] 14.1% | activity, negative = cell killing [1, 6] -33.2% | activity, negative = cell killing [1, 7] -22.1% | outcome (astro) | max response [2] 0.613% | outcome [3]

COc1cc(C(=O)NCCCCCC(=O)O)cc(OC)c1OC
inactive: outcome (UISO) | outcome (WaGa) | outcome (C33A) | outcome (CASKI) | outcome (Es-2) | outcome (HeLa) | outcome (Hek293T) | outcome (JEG-3) | Potency (OV90) | outcome (Tov-21-G) | outcome (Tov112D) | activity, negative = cell killing [1, 4] -7.31% | activity, negative = cell killing [1, 5] -8.75% | activity, negative = cell killing [1, 6] -18.3% | activity, negative = cell killing [1, 7] -40.8% | outcome (astro)

CC(=O)Nc1cccc(O)c1
inactive: outcome (UISO) | outcome (WaGa) | outcome (C33A) | outcome (CASKI) | outcome (Es-2) | outcome (HeLa) | outcome (Hek293T) | outcome (JEG-3) | Potency (OV90) | outcome (PA-1) | outcome (SKOV3) | outcome (Tov-21-G) | outcome (Tov112D) | activity, negative = cell killing [1, 4] -7.47% | activity, negative = cell killing [1, 5] -9.18% | activity, negative = cell killing [1, 7] -17.1% | max response [2] -4.25% | outcome [3]

CC(C)=CCC[C@@](C)(O)[C@H]1CC=C(C)CC1
inactive: outcome (UISO) | outcome (WaGa) | outcome (C33A) | outcome (CASKI) | outcome (Es-2) | outcome (Hek293T) | outcome (JEG-3) | Potency (OV90) | outcome (PA-1) | outcome (SKOV3) | outcome (Tov-21-G) | outcome (Tov112D) | activity, negative = cell killing [1, 4] -3.12% | activity, negative = cell killing [1, 5] 18.2% | activity, negative = cell killing [1, 7] -10.5%

CCCCCCCC(=O)OCC(COC(=O)CCCCCCC)OC(=O)CCCCCCC
inactive: outcome (UISO) | outcome (WaGa) | outcome (C33A) | outcome (CASKI) | outcome (Es-2) | outcome (HeLa) | outcome (Hek293T) | outcome (JEG-3) | Potency (OV90) | outcome (PA-1) | outcome (SKOV3) | outcome (Tov-21-G) | outcome (Tov112D) | activity, negative = cell killing [1, 4] -10.1% | activity, negative = cell killing [1, 5] -25.3% | activity, negative = cell killing [1, 7] -9.12% | outcome (astro) | max response [2] -0.801% | outcome [3]

C/C=C1\[C@H]2C=C(C)C[C@]1(N)c1ccc(=O)[nH]c1C2
inactive: outcome (UISO) | outcome (WaGa) | outcome (C33A) | outcome (CASKI) | outcome (Es-2) | outcome (HeLa) | outcome (Hek293T) | outcome (JEG-3) | Potency (OV90) | outcome (PA-1) | outcome (Tov-21-G) | outcome (Tov112D) | activity, negative = cell killing [1, 4] -6.65% | activity, negative = cell killing [1, 5] -6.44% | activity, negative = cell killing [1, 6] -18.8% | activity, negative = cell killing [1, 7] 3.14% | outcome (astro)

CCc1nnc(NS(=O)(=O)c2ccc(N)cc2)s1
inactive: outcome (UISO) | outcome (WaGa) | outcome (C33A) | outcome (CASKI) | outcome (Es-2) | outcome (HeLa) | outcome (Hek293T) | outcome (JEG-3) | Potency (OV90) | outcome (PA-1) | outcome (SKOV3) | outcome (Tov-21-G) | outcome (Tov112D) | activity, negative = cell killing [1, 4] -21.8% | activity, negative = cell killing [1, 5] -9.53% | activity, negative = cell killing [1, 6] -28.8% | activity, negative = cell killing [1, 7] -20.9% | outcome (astro)

CC(C)NC[C@@H](O)COc1ccc(CC(N)=O)cc1
inactive: outcome (UISO) | outcome (WaGa) | outcome (C33A) | outcome (CASKI) | outcome (Es-2) | outcome (HeLa) | outcome (Hek293T) | outcome (JEG-3) | Potency (OV90) | outcome (PA-1) | outcome (Tov-21-G) | outcome (Tov112D) | activity, negative = cell killing [1, 4] -18.7% | activity, negative = cell killing [1, 5] 5.31% | activity, negative = cell killing [1, 6] 1.1% | activity, negative = cell killing [1, 7] -9.77%

CCCNC(C)(C)COC(=O)c1ccccc1
inactive: outcome (UISO) | outcome (WaGa) | outcome (C33A) | outcome (CASKI) | outcome (Es-2) | outcome (HeLa) | outcome (Hek293T) | outcome (JEG-3) | Potency (OV90) | outcome (PA-1) | outcome (SKOV3) | outcome (Tov-21-G) | outcome (Tov112D) | activity, negative = cell killing [1, 4] -3.47% | activity, negative = cell killing [1, 5] 11.4% | activity, negative = cell killing [1, 6] -6.31% | activity, negative = cell killing [1, 7] 1.22% | outcome (astro)

CCOc1ccccc1O[C@H](c1ccccc1)[C@H]1CNCCO1
active: Potency ([1]; tumour line A) 12.6 µM
inactive: outcome (UISO) | outcome (WaGa) | outcome (C33A) | outcome (CASKI) | outcome (Es-2) | outcome (HeLa) | outcome (Hek293T) | outcome (JEG-3) | Potency (OV90) | outcome (PA-1) | outcome (Tov-21-G) | outcome (Tov112D) | activity, negative = cell killing [1, 4] -15.3% | activity, negative = cell killing [1, 7] 11.5% | outcome (astro)
